Source: PubChem BioAssay (NCI)
About 83,000 compounds went through this panel and 20% of them were active in at least one assay; those are over-represented in the sample as a whole.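 Note: values are percent growth. 100 is the growth of untreated cells, values between 100 and 0 indicate rising inhibition; between -100 and 0 indicates cell death.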 Calls of active or inactive are those of the source. Rule for the calls: active = growth percent below 10; inactive = the rest.

What was measured:
Assay in all cases: NCI-60 one-dose screen, 48 h (100 = growth as untreated, 0 = no growth, -100 = all killed)
Details in all cases: 10 µM unless noted
[1] = tested on: SR leukemia
[2] = tested on: RPMI-8226 leukemia
[3] = tested on: OVCAR-8 ovarian
[4] = tested on: OVCAR-4 ovarian
[5] = tested on: SK-OV-3 ovarian
[6] = tested on: IGROV1 ovarian
[7] = tested on: HS 578T breast
[8] = tested on: NCI/ADR-RES ovarian
[9] = tested on: OVCAR-3 ovarian
[10] = tested on: OVCAR-5 ovarian

Measured: growth

c1ccc(-c2cn3c(-c4c[nH]c5ccccc45)csc3n2)cc1
inactive: [1] 61.7% | [2] 31.2% | [3] 65.5% | [4] 61.9% | [5] 87.3% | [6] 62.2% | [7] 68.9% | [8] 91.8%

Cc1ccc(-c2nc(SCC(=O)c3ccccc3)nc(Nc3ccc(S(N)(=O)=O)cc3)c2C#N)cc1
active: [7] -0.186%
inactive: [1] 56.9% | [2] 65.4% | [3] 34.6% | [4] 24.3% | [5] 107% | [6] 86.3% | [8] 81.7%

CC[C@H](CC[C@@H](C)[C@H]1CC[C@H]2[C@@H]3CC(=O)C4=CC(=O)/C(=C/c5ccc([N+](=O)[O-])cc5)C[C@]4(C)[C@H]3CC[C@]12C)C(C)C
inactive: [1] 84.3% | [2] 83.5% | [3] 100% | [4] 108% | [5] 124% | [6] 111% | [7] 119% | [8] 106%

CC1=C(C)C(=O)C(Nc2cccc(C(=O)OC(C)(C)C)c2)=CC1=O
active: [9] 6.18%
inactive: [1] 81.8% | [2] 75.8% | [3] 82.2% | [4] 34.9% | [7] 79.4% | [8] 76%

Cc1cccc(N2CCN(C3=C(Cl)C(=O)c4ncccc4C3=O)CC2)c1
inactive: [2] 46.8% | [3] 80.6% | [4] 67% | [5] 92.9% | [6] 73.1% | [7] 70.6% | [8] 78.7%
active: [1] 3.39%

COc1ccc(CC(C)=C(c2ccc(OCCN3CCCC3)cc2)c2ccc(OCCN3CCCC3)cc2)cc1
active: [1] -34% | [2] -21.7% | [3] -81.6% | [4] -86.9% | [5] -88% | [6] -76.5% | [9] -81% | [7] -47.3% | [8] -80.5%

CC(C)=CCC[C@](C)(O)[C@H]1CC[C@]2(C)[C@@H]1CC[C@@H]1[C@@]3(C)CC[C@H](N)C(C)(C)[C@@H]3CC[C@]12C
active: [1] -24.4% | [2] -9.63%
inactive: [3] 98.1% | [4] 97.5% | [5] 104% | [9] 107% | [7] 94.6%

Cc1ccc(C(=O)CSc2nc3ccccc3c(=O)n2C)cc1
inactive: [1] 81.5% | [2] 63.8% | [3] 94.4% | [4] 52.4% | [5] 87.4% | [6] 71.1% | [9] 94.2% | [7] 94.6% | [8] 90%

Cc1ccc(OCc2occc2C(=O)N2CCOCC2)cc1
inactive: [1] 104% | [2] 97.7% | [3] 113% | [10] 102% | [4] 103% | [7] 104% | [8] 107%

CCOC(=O)c1cccc(NC2=C(Cl)C(=O)c3nc(C)ccc3C2=O)c1
inactive: [1] 37.1% | [2] 53.3% | [3] 97.8% | [4] 53.7% | [5] 98% | [6] 17.3% | [9] 46.1% | [7] 111% | [8] 94.6%

O=C(Nc1cccc(Cl)c1)Nc1nc2cc([N+](=O)[O-])ccc2o1
inactive: [1] 57.8% | [2] 35.8% | [3] 33.9% | [5] 74.3% | [6] 44.9% | [7] 71.4% | [8] 22.6%
active: [4] 3.58% | [9] -0.896%

C#Cc1cc(OC)c(C(=O)Nc2ccc(F)cc2C(=O)Nc2cccc(S(=O)(=O)C(F)(F)F)c2)cn1
active: [1] -42.7% | [2] -44.1% | [3] 5.67% | [5] -70.5% | [6] -51% | [9] -30.2% | [7] -19.7% | [8] -29.1%
inactive: [4] 27.8%

C#CCOc1cccc(/C(N)=N/C(N)=N/c2nc3ccccc3s2)c1
inactive: [1] 34.5% | [2] 83.2% | [3] 67.9% | [10] 111% | [4] 102% | [9] 104% | [7] 108% | [8] 59.1%

N#C/C(=C\c1ccc(-c2ccc(Cl)c(Cl)c2)o1)C(=O)Nc1ncc(Cc2ccc(Cl)cc2)s1
active: [4] -15.1% | [7] -7.83%
inactive: [1] 16% | [2] 67.4% | [3] 19.9% | [5] 81.2% | [6] 26.2% | [8] 32.7%

CN1CCN(Cc2ccc(NC(=O)c3cncc(C#Cc4cnc5ccc(N)nn45)c3)cc2C(F)(F)F)CC1
inactive: [2] 24.7% | [3] 16.5% | [4] 46.1% | [5] 45.3% | [7] 20.6% | [8] 89.8%
active: [1] 5.19% | [6] -4.68%

NS(=O)(=O)c1cccc(Nc2nc(SCC(=O)c3ccc(Cl)cc3)nc3c2CCC3)c1
inactive: [1] 98.7% | [2] 97.3% | [3] 82.8% | [4] 95.8% | [5] 95.7% | [6] 99.8% | [7] 81% | [8] 96.7%

COc1ccc2sc(NC(=O)CCCCCCNC(=O)C(O)(O)C(F)(F)F)nc2c1
active: [3] 2.54% | [5] -26.6% | [9] -23.9% | [8] 5.2%
inactive: [1] 12.5% | [2] 14.6% | [4] 27.7% | [7] 19.1%
